This note sets out measurements from ChEMBL document CHEMBL3988442, “University of Dundee, Small-Polar-MMV Screening Library” (2021).

About 13,000 (27%) of roughly 48,000 compounds showed an effect of 50% or more. This is one part of the list.

The test system of the assay is Wolbachia pipientis. In words: Anti-Wolbachia Cell-Based Screen. In kind it is functional. The arrangement: scale not given: in the data most compounds retested in dose-response had high values. The settings on record: 5 µM.
In the case of `CN1CCOC(CNCc2coc(-c3cccs3)n2)C1` (stereo unspecified), the “Percent Effect” value was 12.46%.
For `CC(Cn1cccn1)NC(=O)NCc1cccs1` (stereo unspecified), the “Percent Effect” value was -5.342%.
With `O=C(c1cccs1)N1CCc2c(nc(N3CCCCC3)[nH]c2=O)C1`, the “Percent Effect” value was 121.5%.
As to `Cc1ncsc1-c1nc(-c2cccc(CN3CCOCC3)c2)no1`, the “Percent Effect” value is recorded as 1.772%.
Under `CC(CNC(=O)N1CCN(CC(F)F)CC1)Cc1cccs1` (stereo unspecified) stands 5.816%.
Under `O=C(NC1CCCC1)NC1CCC(C(=O)N2CCSCC2)CC1` (stereo unspecified) stands 9.425%.
As for `Cc1n[nH]cc1CNC1CCN(c2ccc(F)cc2)CC1.Cl`, the “Percent Effect” value stood at -3.892%.
Under `O=C(CN1C(=O)CCNC1=O)N1CCC(c2ccc(F)cc2)C1` (stereo unspecified) stands -18.18%; under `OC[C@H]1CCN(Cc2ccc3ccccc3n2)C[C@@H]1O`, -11.71%; under `CCN(Cc1cc(Cl)ccc1OC)Cc1cc(C)nn1C`, -10.03%.
As for `CCC(C)NC(=O)c1cc(S(=O)(=O)N2CCCC2)c(C)s1` (stereo unspecified), the figure is 99.85%; as for `CNC(=O)c1ccc(NC2CCN(CC(F)(F)F)C2=O)cc1Cl` (stereo unspecified), 5.324%.
In the case of `O=C(NCc1ccc2c(c1)OCO2)N1CCCC2(C1)OCCO2`, the “Percent Effect” value worked out at 2.082%.
As for `CNS(=O)(=O)CC1CCCN1c1ccc(Br)cn1` (stereo unspecified), the figure is -12.02%; as for `CC(C)c1cc(CNC(=O)N2CCC(Cc3cnn(C)c3)C2)on1` (stereo unspecified), 2.959%; as for `CCCc1n[nH]cc1C(=O)N1CCCC(c2nccn2CC2CC2)C1` (stereo unspecified), 2.109%.
For the compound `CCC[C@@H]1CN(C(=O)c2cc(-c3cccs3)n(C)n2)C[C@H]1N(C)C`, the “Percent Effect” value was 95.7%.
In the case of `CCC(C)(NCC(=O)Nc1nc(C)cs1)c1nc(C)cs1` (stereo unspecified), the “Percent Effect” value was -9.944%.
For the compound `N#Cc1ncn(CCC(=O)Nc2ccc(F)c(F)c2)n1`, the “Percent Effect” value was determined as 100.3%.
As to `CCN(CC)c1ncccc1CNCc1ccc(-c2ccn[nH]2)s1`, the “Percent Effect” value is given as 103.4%.
As for `CC(=O)c1cccc(NC(=O)N(CCO)C2CCc3ccccc32)c1` (stereo unspecified), the figure is 6.805%; as for `Cc1cc(=O)n(C)cc1NC(=O)NCc1cccc(F)c1`, 28.52%; as for `Cc1cc(-c2cncnc2)nc(C2CCCN2S(C)(=O)=O)n1` (stereo unspecified), 120.6%.
In the case of `CCSCCC(=O)NCc1cnn(-c2ccc(F)cc2F)c1`, the “Percent Effect” value is given as 1.546%.
Under `CCOc1ncccc1C(=O)NC1CC(=O)N(CC(F)(F)F)C1` (stereo unspecified) stands -4.406%; under `Cc1n[nH]c(C)c1-c1nccnc1CC1CCN(S(C)(=O)=O)C1` (stereo unspecified), 111.1%; under `CC(=O)N1CCC(c2nc(Cc3ccccc3)no2)C1` (stereo unspecified), -18.53%.
For the compound `CNC(=O)COC1COC2(CCN(c3ccc(C)nn3)CC2)C1.O=C(O)C(F)(F)F` (stereo unspecified), the “Percent Effect” value was -17.84%.
On to `CNC(=O)NC(=O)C(NCc1cccs1)c1ccccc1` (stereo unspecified), for which the “Percent Effect” value was -60.87%.
Under `CN(Cc1cccnc1)C[C@H]1OC[C@@H]2CCN(C(=O)C3CC3)C[C@@H]21.O=C(O)C(F)(F)F.O=C(O)C(F)(F)F` stands -29.83%; under `N#CCCN(CCC#N)C(=O)c1ccc(COc2ccccc2C#N)o1`, -1.523%.
Consider `CCCn1cnnc1CNC(=O)C1COc2ccc(OC)cc2C1` (stereo unspecified), for which the “Percent Effect” value is given as -4.97%.
Turning to `CC(C)(C)C(=O)CN1Cc2ccccc2NCCC1=O`, the “Percent Effect” value worked out at 87.13%.
Under `Cc1noc([C@@]23CCO[C@@H]2CCN(Cc2scnc2C)C3)n1.O=C(O)C(F)(F)F` stands 105.3%; under `Fc1ccc(CN2CC[C@H]3O[C@@H](COCc4cccnc4)CC[C@H]32)cc1.O=C(O)C(F)(F)F.O=C(O)C(F)(F)F`, 0.3958%; under `CC(=O)NCc1nnc2n1CCN(c1ncnc3c1CCC3)CC2`, -4.362%.
Regarding `COc1ncnc(N)c1CNCCOc1ccccc1Cl`, the “Percent Effect” value is listed as -0.9521%.
Consider `CCn1ncc2c1CCCC2NCc1cc(Cl)c(OC)c(OC)c1` (stereo unspecified), for which the “Percent Effect” value is recorded as -1.567%.
As for `CN1CCCc2c1nc1c(c2N)CCC1`, the figure is 99.68%; as for `COc1cc(C2(C(=O)NCC(=O)NC3CC3)CC2)ccc1C`, 9.021%.
As for `Cn1cc(-c2ccnc(NCC3CCN(Cc4ccccc4)C3)n2)cn1` (stereo unspecified), the figure is 1.277%; as for `COCCN(CC1CCCN(C2Cc3ccccc3C2)C1)C(=O)COC` (stereo unspecified), -1.224%.
As to `O=C(C1CCOCC1)N1CC[C@@H]2[C@H]1CCC(=O)N2c1ccccc1`, the “Percent Effect” value is given as -23.21%.
`CCN(CC)C(CNC(=O)CCc1nc(C(C)C)no1)c1ccco1` (stereo unspecified): the “Percent Effect” value was -1.128%.
In the case of `CCOC(C)c1nc(Cn2cccn2)cs1` (stereo unspecified), the “Percent Effect” value is -9.016%.
On to `O=S(=O)(NC1=NCN(CCc2cccs2)CN1)c1ccccc1`, for which the “Percent Effect” value was 2.891%.
As for `N#CC1(NC(=O)COc2cc(Cl)cc(Cl)c2)CCOCC1`, the figure is -7.839%; as for `Cc1nn(C)cc1C(=O)N1CCCN(C2Cc3ccccc3C2)CC1`, -1.892%; as for `COCCN(Cc1nccs1)C(=O)c1c(C)cc(C)[nH]c1=O`, -6.144%.
Under `c1ccc(CCCN2CC(n3cccn3)C2)cc1` stands 3.552%.
As for `CCn1cc(CN2CCCN(C(=O)C3(C#N)CCCCC3)CC2)cn1`, the figure is -13.94%; as for `Cn1nc(C2CCN(C(=O)c3cccs3)CC2)c2cccnc21`, 107.6%; as for `CCn1cc(C2CCN(Cc3ccnc(N(C)C)c3)CC2)cn1`, -12.62%.
On to `Cc1cnc(N2CCC3(CCN(CC4CCCC4)C3=O)CC2)nc1.O=C(O)C(F)(F)F`, for which the “Percent Effect” value is 94.42%.
As for `Cc1ncsc1C(=O)N1CCCC(c2nccn2Cc2cscn2)C1` (stereo unspecified), the figure is -18.71%.
Regarding `O=C(O)c1ccc2[nH]cc(CN3CCCC3)c2c1`, the “Percent Effect” value was 2.363%.
As for `Cc1[nH]ccc1C(=O)N[C@H]1CN(CCO)C[C@@H]1C1CC1`, the figure is -10.03%; as for `O=C(c1cc(-c2ccn(CC3CC3)n2)n2ccccc12)N1CCCO1`, -14.88%.
As for `COCCN(C)C[C@@H]1CN(C(=O)c2ccc(C)c(Cl)c2)C[C@@H]1CO`, the figure is 113.4%.
Take `COc1cccc(OCc2cc(C(=O)NC[C@H]3CCCN3)n[nH]2)c1`: the “Percent Effect” value worked out at -9.254%.
As for `COCCCN1CC2(CCCCN2C(=O)C2CCCCC2)CC1=O` (stereo unspecified), the figure is -3.805%; as for `CCOc1ccccc1-c1noc(CN2CC(n3cccn3)C2)n1`, -3.661%.
On to `O=C(O)C(F)(F)F.O=C(c1ccccc1F)N1CCCn2c(CN3CCCCC3)nnc2C1`, for which the “Percent Effect” value is 18.71%.
Under `Cc1ccc(N2CCCC(NCc3cscn3)C2)nn1` (stereo unspecified) stands -5.01%.
Regarding `O=C(O)[C@@H]1CN(CCOCCO)C[C@H]1c1ccccc1`, the “Percent Effect” value is -10.46%.
As for `COc1cccc(OCC2CCCN(C3CCN(C(C)=O)CC3)C2)c1` (stereo unspecified), the figure is -9.945%; as for `CS(=O)(=O)N1CCCC12CCCN(S(=O)(=O)c1ccc(F)c(F)c1)C2` (stereo unspecified), 90.35%; as for `O=C(c1cnc(O)cn1)N1C[C@@H]2CC[C@H](C1)N(Cc1ccccc1)C2`, 93.73%.
As for `O=C(c1cc(C2CCCCN2C(=O)C2CCC2)n[nH]1)N1CCOCC1` (stereo unspecified), the “Percent Effect” value is on record as 97.85%.
Take `Cc1noc([C@@H]2C[C@H]3CN(Cc4scnc4C)C[C@H]3O2)n1.O=C(O)C(F)(F)F`: the “Percent Effect” value is -4.188%.
As for `CCN(Cc1ccncc1)C1CCCN(C/C=C/c2ccc(F)cc2)C1` (stereo unspecified), the figure is 3.422%; as for `CC(C)(C)CC1CCCN1Cc1nc(-c2ccco2)no1` (stereo unspecified), 1.615%; as for `CCCn1cc(Cl)c(C(=O)N2C[C@@H](O)[C@H](NC(C)=O)C2)n1`, 135.9%.
Under `Cc1nc(CN2C(=O)C[C@H]3[C@H]2CCN3CC2CCOC2)cs1.O=C(O)C(F)(F)F` (stereo partly specified) stands 100.2%.
As for `COc1ccc(C(C(=O)O)N(C)CCN2CCCC2)cc1F` (stereo unspecified), the figure is 3.754%; as for `Cc1ccc(NC(=O)CC2Cn3ncnc3NC2=O)cc1C` (stereo unspecified), 101.1%; as for `O=C(O)c1nnn(Cc2ccc(F)cc2)c1-c1cccnc1`, 3.102%.
As for `NCc1cn(-c2ccccc2C(=O)NCc2ccccc2)cn1`, the “Percent Effect” value was 2.452%.
Under `COc1cccc(COC(C)C(=O)NC2CCN(CC(N)=O)CC2)c1` (stereo unspecified) stands -5.378%.
`O=C1CC2(CCN(c3nncs3)C2)CN1c1cccc(F)c1` (stereo unspecified): the “Percent Effect” value came to 96.11%.
On to `OC[C@@H]1CCCN1c1ccc(-c2nc(CCc3ccccc3)no2)cn1`, for which the “Percent Effect” value amounted to 1.286%.
Under `Cc1nc(CN2CC(CO)Oc3ccccc32)sc1C` (stereo unspecified) stands -1.227%.
As for `Cc1ccc(CN2CC[C@H]3C(=O)N(c4cccnc4)CCO[C@H]3C2)o1`, the figure is -2.706%; as for `CC(C)C1CN(c2ncc(F)cn2)CCC(=O)N1Cc1ccc(F)cc1` (stereo unspecified), 23.16%.
In the case of `COCC(=O)N1CC(C(=O)NCC2CC2)C2(CCOCC2)C1` (stereo unspecified), the “Percent Effect” value stood at 104.6%.
Under `COc1ncccc1CN1CCc2[nH]nc(C(=O)N3CCCC3C)c2C1.O=C(O)C(F)(F)F.O=C(O)C(F)(F)F` (stereo unspecified) stands 4.676%; under `O=C1N(CC2CC2)CCCC1(O)CN1CCc2[nH]ncc2C1` (stereo unspecified), -6.967%.
Under `COCCN1CCCC2(CCN(Cc3noc(C4CCCC4)n3)C2)C1=O` (stereo unspecified) stands 5.891%; under `O=C(NCCc1nnc2n1CCC2)NCC1(c2ccc(F)cc2)CC1`, 123.4%; under `O[C@H]1CN(Cc2c[nH]nc2-c2ccccc2)CC[C@@]12CCCO2`, 151.3%.
As to `O=c1[nH]nc2c(S(=O)(=O)N3CCCCCC3)cccn12`, the “Percent Effect” value turned out to be 159%.
Take `COCCN1C[C@H]2CN(C(=O)NCc3ccccc3)CCN2C1=O`: the “Percent Effect” value is 8.785%.
Under `COCCn1cnc2ccc(NC(=O)c3ccc(OC)cc3)cc2c1=O` stands 162.9%; under `Cn1cc(CNC2CCOCC2)c(-c2cc3ccccc3o2)n1`, 2.257%; under `Cc1cc(C(=O)N2CCC3(CC2)CC(c2cccnc2)C(=O)N3)no1.O=C(O)C(F)(F)F` (stereo unspecified), 102.9%.
Under `O=C1NCCCN1Cc1nc(-c2ccc(N3CCCCC3)cc2)no1` stands -15.88%; under `CC1CCN(c2ccc(CNC(=O)NCCn3ccnc3)cn2)CC1`, 0.6283%; under `Cc1ccn2cc(C(=O)N3CCCC3c3c(C)nn(C)c3C)nc2c1` (stereo unspecified), 3.405%.
Consider `CCN(C(=O)c1ccc(-c2ccccc2)nc1C)C1CC(=O)NC1=O` (stereo unspecified), for which the “Percent Effect” value was 2.82%.
As for `COc1ccc(CN(C)C2CSCCSC2)c2cccnc12`, the figure is -27.46%.
As for `CC(C)C(NC(=O)NCC1(CO)CC1)c1nnc2n1CCC2` (stereo unspecified), the figure is 14.94%.
